# Shown are actives, neighbours in structure and some others; about 5.1% of the full set was active somewhere.
# ROMK mod – modulates human ROMK potassium channel activity; P48048; Tet-inducible ROMK, thallium flux fluorescence; actives lie on both sides; B-score at 10 µM; 130,000 compounds, 2% hits;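 active = signal ratio slope over the read window, or its plate-corrected B-score, at least 3 SD from the plate mean, either direction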;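 also: B-score of the F/F0 ratio slope over 7 to 12 s after thallium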
# S1P4 agonist – human S1P4 receptor agonism; activation, % at 4.98 µM; O95977; 220,000 compounds, 0.35% hits; S1P4-expressing cell line, agonist reporter assay; in the data active = activation above about 11%;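 also: 0% = DMSO vehicle and 100% = reference agonist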
# Cl transport mod – modulates chloride dependent transport by human KCC2; Q9H2X9; KCC2 cells, thallium flux FluoZin-2 fluorescence; B-score of Tl+ flux slope (higher = more flux/activation; lower = inhibition) at 10 µM; 190,000 compounds, 2.2% hits;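 active = thallium flux slope and its plate-corrected score both differing from the plate sample mean at a set confidence after two filtering rounds, in either direction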;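 also: slope of fluorescence scaled to starting intensity during 10 to 20 s after thallium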
# S1P4 antagonist – blocks the human S1P4 receptor; AID 1510; inhibition, % at 4.98 µM; O95977; S1P4-expressing cells, antagonist mode, reporter read-out; 220,000 compounds, 0.26% hits; in the data active = inhibition above about 29%;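 also: 0% = wells stimulated with agonist and 100% = vehicle wells without agonist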
# S1P3 antag – blocks the human S1P3 receptor | Q99500 | CHO S1P3 NFAT-BLA reporter, FRET fluorescence, antagonist mode | inhibition, % at 4.98 µM | AID 485 | 170,000 compounds, 0.27% hits;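 active = inhibition above the plate cutoff, the mean inhibition of test wells on that plate plus 3 SD, cut at about 28% in these data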;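 also: cells challenged with S1P at its EC80 of 0.8 µM; blue over green emission ratio from cleaved BLA substrate after 4 h stimulation; 0% = S1P-stimulated wells and 100% = unstimulated DMSO-only wells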
# Target sequence (Q99500 whole entry, looked up): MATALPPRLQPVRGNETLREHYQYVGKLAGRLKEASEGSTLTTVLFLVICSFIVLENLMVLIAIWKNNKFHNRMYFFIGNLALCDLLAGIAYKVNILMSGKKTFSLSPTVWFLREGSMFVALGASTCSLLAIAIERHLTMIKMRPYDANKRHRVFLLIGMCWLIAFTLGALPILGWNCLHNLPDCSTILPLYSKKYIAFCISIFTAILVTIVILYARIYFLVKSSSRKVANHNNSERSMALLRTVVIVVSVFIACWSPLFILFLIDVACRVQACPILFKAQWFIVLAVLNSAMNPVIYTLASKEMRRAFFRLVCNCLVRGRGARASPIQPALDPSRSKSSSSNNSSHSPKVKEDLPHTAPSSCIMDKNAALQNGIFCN
# RAM network inh – inhibitors of the yeast RAM network; S. cerevisiae dse1pr::URA3 reporter, 5-FOA growth OD615, 2 d; analog-sensitive cbk1-as2 kinase mutant strain; inhibition, % at 50 µM; 190,000 compounds, 1.8% hits; AID 868;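 active = inhibition above a set limit, 3 SD over mean compound inhibition, cut at about 8.4% in these data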;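 also: 0% = DMSO-only wells with no growth and 100% = 10 µM 1-NA-PP1 full growth; inhibition rescues growth on 5-FOA so higher OD means more RAM inhibition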
# ROMK hit retest – confirmation of human ROMK potassium channel modulators | shares compounds with ROMK mod | ROMK thallium flux, fluorescence ratio; active compounds read low | normalized thallium flux (F/F0 slope) at 10 µM | 3,000 compounds, 54% hits;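 active = Flux at 10 µM at least 3 SD below or above vehicle control mean in one or both replicates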
# * marks the source's active call; other numbers are inactive results; ? = inconclusive; / = not tested or not shown.
SMILES,ROMK mod,S1P4 agonist,Cl transport mod,S1P4 antagonist,S1P3 antag,RAM network inh,ROMK hit retest
COCCn1nnnc1C(C(C)C)N1CCSCC1 (stereo not given),0.0412,-0.3,-0.0899,15.8,-17.4,0.8,/
NN/C(=C\[N+](=O)[O-])Nc1ccccc1,/,0.2,-0.688,-1.8,-2.4,-0.7,/
CCc1ccc(/C=C2\Oc3c(ccc(O)c3CN3CCN(CCO)CC3)C2=O)cc1,/,1.4,-0.953,13.3,5.0,/,0.049*
Nc1ncnc2c1ncn2CCNCCc1ccccc1,/,0.0,/,-15.9,-4.1,1.2,0.0825
Cc1cccc(N2C(N)=C(C#N)C(C#N)(C#N)C2c2ccccc2)c1 (stereo not given),/,-1.4,-1.74,-1.4,-21.5,0.3,0.0563*
CCC(=O)N1c2ccccc2-c2nnc(SC)nc2OC1c1ccc(OC)c(OC)c1 (stereo not given),/,-1.4,0.548,-6.5,-5.5,1.4,/
Cc1nc2ccc(NC(=O)c3cccc(S(=O)(=O)N4CC(C)OC(C)C4)c3)cc2s1 (stereo not given),-0.101,-1.6,1.17,-3.4,/,-0.3,/
COc1cccc(C2C(C(C)=O)=C(O)C(=O)N2CCNCCO)c1 (stereo not given),-1.24,0.1,/,-6.4,-5.9,-0.9,/
COC(=O)c1sccc1NC(=O)CSc1ccccc1NS(=O)(=O)c1ccc(F)cc1,/,-2.2,/,-3.3,/,3.8,/
C=CCn1c(O)c(N=NC(=O)OCC)c2ccccc21,-0.504,1.0,-0.532,-1.0,-2.6,1.2,/
CC(C)(C)NC(=O)C(c1cccs1)N(C(=O)c1csnn1)c1ccccc1F (stereo not given),-0.173,8.2,/,-3.1,7.0,1.3,/
CCn1c(O)c(/C=N/N=C2CCCCC2)c2cc(C3=NNC(=O)CC3)ccc21,/,1.9,-1.21,7.9,11.4,/,0.0665*
CCc1cc(SC#N)cc(CC)c1NC(=O)CCl,-3.57*,-0.3,0.0375,16.7,-6.9,0.5,0.0472*
NC/C(=N\O)c1ccc(Cl)cc1Cl,-4.5*,-1.5,/,27.7,19.0,0.3,0.0561*
CCCCCCCCCn1c2c(c(=N)c3c1CCC3)CCC2,/,-0.2,0.0821,-2.5,/,-1.6,0.0432*
C[N+]1=C(/C=C/Nc2ccccc2Cl)C(C)(C)c2ccccc21,/,2.9,-2.28,-11.2,-10.3,1.9,/
CN(CC(=O)Nc1ccc(C(N)=O)cc1)CC(=O)Nc1ccccc1Br,6.1*,-1.1,-1.78,-7.7,-11.6,/,0.0746
O=S(=O)(Nc1cc(Cl)ccc1N1CCCCC1)c1cccs1,-1.05,1.8,/,-8.6,2.4,8.2,/
CC(C)c1nnc(NC(=O)c2cccc(NC(=O)C(F)(F)F)c2)s1,0.153,2.4,0.594,-11.5,-14.4,2.3,/
Cc1ccc(NC(=O)c2ccc(NCc3ccc(F)cc3)nc2)cc1,0.481,1.3,0.731,-13.4,0.0,1.9,/
CCN(C(=O)c1ccccc1)c1ccc([N+](=O)[O-])cc1,-0.673,0.7,0.444,-8.6,-3.5,-0.5,/
Cc1nn(CC(=O)NCc2cccnc2)c(C)c1[N+](=O)[O-],/,2.6,-0.149,2.2,-1.0,0.3,/
COc1ccc(CN(C)Cc2nc(Cc3cccc(F)c3)no2)c2cccnc12,-1.59*,0.5,-0.384,-21.8,27.4,0.1,?
OC1(c2ccccc2)CCN(Cc2ccccc2)C2CCCCC21 (stereo not given),-4.48*,-2.3,0.0431,1.5,4.7,0.0,0.0669*
O=C(NCc1ccco1)C1CC(c2ccc(Cl)cc2)=NO1 (stereo not given),4.65*,-0.5,-0.483,-10.7,-30.2,2.9,0.093
COc1ccc(-c2oc3ccccc3c(=O)c2OCC(=O)O)cc1,1.78,0.8,-0.0998,-20.1,-5.0,6.0,/
CC(C)(C)N1CC2(c3ccccc3)CN(C(C)(C)C)CC(c3ccccc3)(C1)C2=O,3*,-1.5,0.155,-0.6,/,-0.1,0.0748
Brc1ccc(-c2ccc(/C=N/Nc3nc(N4CCOCC4)nc(N4CCOCC4)n3)o2)cc1,0.106,0.7,-0.211,-12.6,-22.4,1.2,0.0747
